Screens as filed in PubChem BioAssay.
The list is not random: actives were taken first. Their share in the collection is about 2.4%.
D2 PAM-1: HTS Assay for Positive Allosteric Modulators of the Human D2 Dopamine Receptor: Primary Screen for Potentiators. HEK293 T-REx D2, calcium flux, EC20 dopamine potentiation. potentiation, % at 10 µM. 340,000 compounds, 0.34% hits. AID 485347, 2010;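 active = potentiation over 3 SD above the plate norm, cut at about 30% in these data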
Target sequence (P14416 whole entry, looked up): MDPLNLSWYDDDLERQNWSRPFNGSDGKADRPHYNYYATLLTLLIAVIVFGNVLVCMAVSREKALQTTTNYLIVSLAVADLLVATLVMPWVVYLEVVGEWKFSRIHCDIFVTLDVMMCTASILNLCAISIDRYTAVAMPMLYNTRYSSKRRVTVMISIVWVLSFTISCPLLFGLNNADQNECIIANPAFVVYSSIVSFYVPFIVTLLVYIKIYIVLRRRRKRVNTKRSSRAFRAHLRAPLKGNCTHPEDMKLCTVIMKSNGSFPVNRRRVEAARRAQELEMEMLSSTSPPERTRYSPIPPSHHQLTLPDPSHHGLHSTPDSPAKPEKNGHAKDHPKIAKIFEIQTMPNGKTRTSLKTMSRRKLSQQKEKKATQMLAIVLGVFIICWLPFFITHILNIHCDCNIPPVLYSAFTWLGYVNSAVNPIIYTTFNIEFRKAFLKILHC
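Tetracycline-induced HEK293 T-REx cells force-coupled to calcium signalling expressed D2; compounds were pin-added after a 10 s baseline, read kinetically 180 s, then an EC20 dopamine challenge followed with a further 180 s calcium read.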
D2 antagonist: HTS Assay for Allosteric Antagonists of the Human D2 Dopamine Receptor: Primary Screen for Antagonists; D(2) dopamine receptor (Homo sapiens), P14416; HEK293 TREx D2 cells, calcium flux, dopamine EC80; inhibition, % at 10 µM; 340,000 compounds, 2% hits; AID 485344, 2010; in the data active = inhibition above about 30%; inactive = below that, where a call was filed
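Cells plated overnight at 30 C with tetracycline; no-wash calcium dye, 30–90 min RT; 10 s baseline; compound pinned; 180 s read; EC80 dopamine added; another 180 s read.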
D2 ag-1: HTS Assay for Allosteric Agonists of the Human D2 Dopamine Receptor: Primary Screen for Agonists; HEK293 T-REx D2 cells, calcium flux agonist mode; activation, % at 2 µM; 340,000 compounds, 0.53% hits;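 active = activation over 3 SD above normal in the single-dose calcium agonist read, cut at about 30% in these data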
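In this primary screen, compounds producing a positive calcium signal within 180 s of addition to tetracycline-induced, force-coupled HEK293 Trex D2 cells are flagged; cells are dye-loaded with a no-wash calcium kit beforehand.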
D2 PAM-2: Beta-Arrestin HTS for Positive Allosteric Modulators of the Human D2 Dopamine Receptor: Potentiators | DiscoveRx D2 beta-arrestin cells, luminescence, 90 min; 100% = 57 uM dopamine signal | potentiation, % (test concentration not listed) | 360,000 compounds, 0.23% hits; in the data active = potentiation above about 50%; inconclusive = mostly about 30% to 49%
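PathHunter beta-arrestin assay in DiscoveRx D2 cells. Compounds were added with an EC20 of dopamine (50 nM final) for 90 min at 37 deg C. Luminescence was read 1 h after detection reagent, with 57 uM dopamine as the EC100 control.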
D2 ag-2: Beta-Arrestin HTS for Positive Allosteric Modulators of the Human D2 Dopamine Receptor: Agonists. 360,000 compounds, 0.084% hits. AID 624465, 2012. activation, % (no concentration beside the values). DiscoveRx PathHunter D2 beta-arrestin, luminescence, 90 min; 100% = 57 uM dopamine signal; in the data active = activation above about 40%; inconclusive = between about 15% and that limit
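DiscoveRx PathHunter D2 beta-arrestin cells (2,100/well) attached overnight, then compound-stimulated 90 min at 37 C in HBSS/10 mM HEPES/0.1% Tween-20 buffer; beta-galactosidase complementation read by luminescence after 1 h at ambient temperature. Dopamine 57 uM final (EC100) as control.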
Large screens that a line does not name were inactive.

Cc1cc(C)c(C)c(OCCNCc2ccccc2)c1	D2 antagonist 75
COc1cc(CN2CCN(Cc3ccc(C)cc3)C(CCO)C2)cc(OC)c1O (configuration not stated)	D2 antagonist 57
Cc1ccc(S(=O)(=O)Cc2ccc(C(=O)N3CCN(Cc4ccccc4)CC3)o2)cc1	D2 PAM-1 51 (no result: D2 PAM-2, D2 ag-2)
C/C=C/c1ccc(OCCCCN2CC(C)CC(C)C2)c(OC)c1 (configuration not stated)	D2 antagonist 38.0
COc1ccc(-n2nc([N+](=O)[O-])c(=NCCc3ccccc3)n2O)cc1	D2 PAM-2 131.2, D2 ag-2 inconclusive
CN(C)CCNC(=O)Cc1ccc(NC(=O)N2CCCCc3ccccc32)cc1	none (no result: D2 antagonist, D2 PAM-2, D2 ag-2)
N#CCO/N=C/C(=O)Nc1ccc(F)cc1F	D2 antagonist 53.2
COc1cc(OC)cc(C(=O)NC(=S)Nc2nc(-c3cc4ccccc4o3)cs2)c1	none
CC(=O)c1ccc(OC(=O)COc2ccccc2Cl)cc1	D2 antagonist 48
N=c1c(C(=O)NCC2CCCO2)cc2c(=O)n3ccccc3nc2n1Cc1ccc(Cl)cc1 (configuration not stated)	D2 antagonist 55.3
C(=N\Nc1nc2ccccc2s1)/c1cccs1	D2 antagonist 37.5
CCN1CCCC1CNC(=O)c1cc([N+](=O)[O-])c(N(C)C)cc1OC (configuration not stated)	D2 antagonist 75
CN(C(=O)NC1CC(=O)N(c2ccc3c(c2)OCCO3)C1)c1ccccc1 (configuration not stated)	none
COc1ccc(N2CCN(C(=O)c3cccc(NC(=O)c4nsc5ccccc45)c3)CC2)cc1	none (no result: D2 antagonist, D2 ag-1, D2 PAM-2, D2 ag-2)
CC(=O)C1=C(C)NC(C)=C(C(C)=O)C1c1ccccc1	D2 ag-2 40.7
Fc1ccc(N2CCN(C3CCC(c4ccccc4)CC3)CC2)cc1 (configuration not stated)	D2 antagonist 53
O=C(c1ccco1)N1CCN(Cc2nnc(-c3ccccc3F)o2)CC1	D2 PAM-1 35
Cc1ccc(S(=O)(=O)c2nc(-c3cccc(Cl)c3)oc2NCc2ccccc2)cc1	none (no result: D2 antagonist, D2 ag-1, D2 PAM-2, D2 ag-2)
COc1cccc(C(=O)C2CCCN(Cc3cccn3-c3cccnc3)C2)c1 (configuration not stated)	none
Cn1cccc1CNC(=O)Nc1ccccc1	none
c1ccc2oc(CCc3nc4ccccc4o3)nc2c1	none (no result: D2 antagonist, D2 ag-1)
CC12CCC3c4ccccc4CCC3(CO1)C2 (configuration not stated)	none (no result: D2 PAM-1, D2 antagonist, D2 ag-1)
CCOc1ccc(NC(=O)CSc2cn(CC(=O)N3CCCCCC3)c3ccccc23)cc1	none (no result: D2 antagonist, D2 PAM-2, D2 ag-2)
Cc1ccc(Cn2cc(CCC(=O)NC3CCCCC3)c3ccccc32)cc1	none (no result: D2 antagonist, D2 PAM-2, D2 ag-2)
COc1ccc(C)cc1NC(=O)c1ccc2c(c1)N(Cc1cccc(Cl)c1)C(=O)c1ccccc1S2=O (configuration not stated)	none (no result: D2 antagonist, D2 ag-1, D2 PAM-2, D2 ag-2)
O=C(O)C1=C[C@@H](c2ccc3c(c2)OCO3)C[C@@H](OCc2ccc(CO)cc2)O1	none
Cc1ccc([N+](=O)[O-])cc1NC(=O)Nc1onc(C)c1C	D2 antagonist 47
COC(=O)C1=CN(Cc2ccc(C)cc2)C=C(C(=O)OC)C1c1cc(OC)c(OC)c(OC)c1	none
Cc1ccc(C(=O)NC2CCCC2)cc1S(=O)(=O)N1CCCCC1	D2 antagonist 31.8
Cc1cc(OC(C)C(=O)NNC(=O)Nc2ccc(F)cc2F)cc(C)c1Cl (configuration not stated)	none
CN1CCN(CCC(=O)Nc2cccc(Br)c2)CC1	none
COC(=O)c1c(NC(=O)CCCOc2ccccc2C)sc2c1CCC2	none (no result: D2 antagonist, D2 PAM-2, D2 ag-2)
Cc1ccc(C(C)C)c(OCCNCCc2ccccc2)c1	D2 antagonist 41
O=C(Nc1ccccc1C(F)(F)F)N1CCOc2ccc(Cl)cc21	none (no result: D2 antagonist, D2 PAM-2, D2 ag-2)
COc1ccc(C(=O)c2c[nH]cc2-c2ccccc2)cc1	D2 antagonist 40
CC(=O)n1cc([C@H]2C=C(C(=O)N3CCOCC3)O[C@@H](OCCCCO)C2)c2ccccc21	none (no result: D2 PAM-1, D2 antagonist, D2 ag-1)
Nc1ccc2oc(CCc3ccccc3)nc2c1	D2 antagonist 38, D2 PAM-2 inconclusive
O=c1cc(CN2CCN(c3ccccc3F)CC2)c2ccccc2o1	none (no result: D2 PAM-1, D2 antagonist, D2 ag-1)
CC(=O)c1ccc(N2CCN(C(=O)C3CCCN(S(=O)(=O)c4ccc(Br)s4)C3)CC2)cc1 (configuration not stated)	none (no result: D2 antagonist, D2 PAM-2, D2 ag-2)
